Compound activity: PubChem, National Center for Advancing Translational Sciences (NCATS)
Hits are enriched below; roughly 3.8% of the tested compounds scored in any of these assays.
HepG2 viability = counter-screen for TGF-b inhibitors: cytotoxicity in HepG2 cells | AID 588856 | actives 0.76% (n = 410,000) | HepG2 CAGA-GFP viability, ATP luminescence, 18 h | Potency, µM (series often up to 46.1 µM), for inactives: at the top dose activity change, negative = cytotoxicity, hits mostly cytotoxic
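HepG2 CAGA-GFP cells (1000/well, DMEM with 1% FBS) received compound, then TGF-beta at 500 pg/mL final, and were incubated 18 hours at 37 degrees C. Viability was read by CellTiter-Glo luminescence. Media-only wells were set as complete cell-killing and DMSO as no toxicity.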
HT1080 IDH1KD tx = kills HT-1080 cells with IDH1 knockdown; HT-1080 IDH1 knockdown viability, ATP luminescence, 48 h; Potency, µM (top dose mostly 46.1 µM), for inactives: at the top dose activity, negative = toxicity, most hits filed as cytotoxic; actives 2% (n = 360,000);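 note: 0% = DMSO wells and -100% = cell-free medium wells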
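Knockdown cells (IDH1KD HT-1080) received compounds 2 h after plating at 750 cells/well and were kept 48 h at 37 °C in 5% FBS RPMI. A CellTiter-Glo luminescence read gave % activity for curve fitting.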
TGFb inhibitor = blocks TGF-b signaling; actives 1.2% (n = 410,000); AID 588855; Potency, µM (series often up to 46.1 µM), inactives show at the highest dose activity, negative = inhibition, usual class: inhibitors; HepG2 CAGA-GFP TGF-b/SMAD3 reporter, GFP fluorescence, 18 h; TGF-beta stimulated, 500 pg/mL final; note: % is set by controls: 0 for no effect and ±100 for the full control effect; nearly all actives have a fitted effect of over 65% in size
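TGF-beta reporter screen: HEPG2 CAGA-GFP, 1% FBS, 500 pg/mL TGF-beta final, 18 h; per-cell GFP summed per well; curves fitted and categorized by class.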
ATXN2 expr inh = reduces ATXN2 reporter expression in HEK-293 cells. HEK-293 ATXN2-luciferase reporter, luminescence, 24 h. Potency, µM (series often up to 57 µM), without a hit: top-dose activity change, negative = inhibition, most hits filed as inhibitors. actives 0.72% (n = 360,000). AID 1745845; note: % is set by controls: 0 for no effect and ±100 for the full control effect; nearly all actives have a fitted effect of over 55% in size
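qHTS (up to 57 uM final) was run with 24 h compound exposure of reporter cells at 37 °C. Each well was multiplexed: SteadyGlo luminescence measured ATXN2-luciferase expression after a fluorogenic Gly-Phe-AFC viability readout (25 uM final).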
ATXN viability = cell viability loss in ATXN counter-screen | Potency, µM (doses to about 56.7 µM), actives largely listed as cytotoxic | S2 cells (HEK-293 line with an ATXN2-luciferase reporter) viability, CellTiter-Fluor protease fluorescence, 24 h | AID 651635 | actives 0.49% (n = 400,000); note: nearly all actives have a fitted effect of over 40% in size
HT1080NT lethal = kills 2HG-producing HT-1080-NT fibrosarcoma cells. HT-1080-NT fibrosarcoma viability, CellTiter-Glo ATP luminescence, 48 h. Potency, µM (doses to about 46.1 µM), without a hit: top-dose activity, negative = less viability, most hits filed as cytotoxic. actives 1.6% (n = 360,000);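 note: NT is the 2HG producing partner of a matched IDH1 knockdown line; 0% = DMSO-treated cells and -100% = media-only wells without cells; nearly all actives have a fitted effect of over 55% in size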
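Luminescent CellTiter-Glo readout after 48 hours of compound exposure at 37 degrees C defined viability of HT-1080-NT cells. Activity was normalized to DMSO wells and cell-free media wells; concentration-response curves were fitted and assigned curve classes.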
The depositor's hits bear a star; i = inactive; u = inconclusive; x = no result shown; ! = not confirmed by another sample; [ ] = dose if it differs, or a comment. Calls come from the whole dose curve; as a rule, active = well fitted curve in the direction sought with a large enough effect; inconclusive = small, poorly fitted or top-dose-only effect, or another doubt; inactive = no such curve, though single readings can be large; an effect the other way counts as inactive or inconclusive. Potency is the fitted concentration of half-maximal effect.

SMILES | HepG2 viability | HT1080 IDH1KD tx | TGFb inhibitor | ATXN2 expr inh | ATXN viability | HT1080NT lethal
CCOC(=O)[C@]12Cc3cc(Cl)ccc3[C@H]1N(Cc1ccccc1)C(=O)c1ccccc12 | -14% | -1% | u | -25% | i | -19%
Cc1ccc(Cn2nc(C)c(C=O)c2Cl)cc1 | 3% | -7% | -23% | 13% | u | -3%
CC(C(=O)c1ccccc1)N(C)C (stereo not given) | x | x | x | 10% | i | x
Cc1ccc(C(=O)N[C@@H](C)CN2C3=NC[C@H](Cc4ccccc4)N3C[C@H]2Cc2ccc(O)cc2)cc1Br | 11µM* | u | 13µM* | 25µM* | x | u
COc1ccc(C2NCc3ccc4c(c3-n3cccc32)OCO4)cc1O (stereo not given) | 0% | 1.8µM* | u | -3% | i | u
Nc1c(C(=O)Nc2ccc(OC(F)(F)F)cc2)sc2nc3c(cc12)N1CCC3CC1 | -17% | x | -25% | x | x | x
COc1cc([N+](=O)[O-])c2nc(C)ccc2c1[N+](=O)[O-] | -72% | u | u | -25% | 28µM* | u
C/C(=N\Nc1ccccc1)c1c(O)n(-c2ccccc2)c(=O)[nH]c1=O | -4% | 4.6µM* | -23% | -11% | i | u
CCCCCSc1cc(OC)c(CCN)cc1OC | -101% | u | u | -13% | u | u
Cc1nc2cc(C(F)(F)F)ccc2n1C1CCN(Cc2nnnn2Cc2cccs2)CC1 | -24% | -23% | -3% | 22% | i | -12%
COc1ccc(NS(=O)(=O)c2ccc3c(c2)CCCN3C(=O)C2CCC2)cc1OC | -23% | x | -13% | u | u | x
CSCCC(c1nnnn1-c1c(C)cccc1C)N1CCC(n2c(=O)[nH]c3ccccc32)CC1 (stereo not given) | -13% | -4% | -18% | 0% | u | -2%
Cc1cccc(N(CC(=O)NCCSc2ccc(Cl)cc2)S(=O)(=O)c2ccccc2)c1C | -20% | x | u | x | x | x
Cc1ccc(NC(=O)Nc2ccc3nc(N4CCN(C)CC4)cc(C)c3c2)cc1F | -23% | x | 26% | 16% | u | x
CC(=O)N(C)c1cccc(-c2ccnc3c(C(=O)c4cccs4)cnn23)c1 | x | x | x | 76% | x | x
CC(C)(C)n1nnnc1C(CCc1ccccc1)N1CCC(n2c(=O)[nH]c3ccccc32)CC1 (stereo not given) | 0% | u | u | u | u | u
CC(C)N(C(=O)CCl)c1ccccc1 | -12% | u | 11% | -22% | u | 3.7µM*
Oc1c(C(Nc2cccnc2)c2ccccc2F)ccc2cccnc12 (stereo not given) | -10% | x | u | x | x | x
OC(CNCc1ccccc1)c1ccc(Cl)cc1 (stereo not given) | -12% | -9% | 1% | -11% | i | -11%
N#CC1=C(N)Oc2c(c(=O)sc3ccccc23)C1c1ccncc1 (stereo not given) | -29% | 21µM* | -7% | -15% | u | u
Cc1ccc(/C=C/C2=NN(Cc3ccc(Cl)c(Cl)c3)C(=O)CC2)cc1 | -18% | -1%[9.24 µM] | 11µM* | -9% | i | 1%
N#CC(C#N)=Cc1ccc(C=C(C#N)C#N)cc1 | 25µM* | 23µM* | u | u | u | u
O=C1C(=O)c2ccccc2-c2ccccc21 | 1.3µM* | 1.2µM* | 1.1µM* | 2.5µM* | 2.8µM* | 0.92µM*
O=C1NC(=O)N(c2ccccc2)C(=O)/C1=C/C=C/c1ccco1 | -98% | u | u | x | 18µM* | 18µM*
COc1ccc(CCNC(=O)c2ccc3c(c2)CCN3S(=O)(=O)c2ccc(C)cc2)cc1OC | -18% | x | -18% | -12% | u | x
SMILES | HepG2 viability | HT1080 IDH1KD tx | TGFb inhibitor | ATXN2 expr inh | ATXN viability | HT1080NT lethal
Oc1ccccc1-[n+]1c(-c2ccccc2)cc(-c2ccccc2)cc1-c1ccccc1 | -40% | u | u | u | u | 15µM*
O=c1[nH]c2ccccc2n1C1CCN(C(c2cc3ccccc3o2)c2nnnn2-c2ccc3c(c2)OCCO3)CC1 (stereo not given) | -15% | 18µM* | -21% | 13µM* | u | u
CCC(CC)(CNC(=O)CCCO)c1cccc(OC)c1 | x | x | x | 9% | i | x
C[C@]12CC[C@H]3[C@@H](CCC4=CC(=O)CC[C@@H]43)[C@@H]1CC[C@@H]2OC(=O)CCc1ccccc1 | x | x | x | -4% | i | x
COc1cc2c(c(OC)c1OC)-c1ccc(OC)c(=O)cc1C(NC(C)=O)CC2 (stereo not given) | -3% | u | -25% | 6% | i | 0.015µM*
Cc1cc(/C=C2\C(=O)NC(=O)N(c3ccc(Cl)cc3)C2=O)c(C)n1-c1sc2c(c1C#N)CCCC2 | -47% | u | 3.5µM* | x | u | -14%
CC(C)(C)c1ccc(C(=O)Nc2ccc(NC(=O)c3ccco3)cc2)cc1 | -40% | 10µM* | u | u | i | 10µM*
COC1CC2C=C(C)C=CC=CC(=O)NC(c3ccccc3)CC=CCCC(O)CC(=O)C2=C1O (stereo not given) | -110% | 1.6µM* | u | 2.8µM* | 14µM* | 1.8µM*
O=C(NCCc1ccccc1)[C@@H]1CC=C[C@@H]2CCN(Cc3ccc(Cl)c(Cl)c3)C(=O)[C@@H]21 | -18% | -29% | u | -7% | x | -22%
CCOC(=O)C(C(=O)OCC)C(Nc1ccc(Br)cc1)c1ccccc1 (stereo not given) | 11µM* | 13µM* | u | -25% | i | u
O=C1NC(=O)N(Cc2ccco2)C(=O)/C1=C/C=C/c1ccco1 | -25% | 21µM* | 7.1µM* | u | u | 23µM*
Cc1ccc(-n2c(O)c(/C=N/Nc3ccccc3)c(=O)[nH]c2=O)cc1C | 2% | 6.5µM* | 9% | -16% | i | u
Cc1ccc2c(c1)[C@@H]1CN(C)CC[C@@H]1N2C(=O)Nc1cccc(C(F)(F)F)c1 | -92% | u | u | u | i | 13µM*
O=C(COc1cccc(C(F)(F)F)c1)Nc1ccc(S(=O)(=O)N2CCCC2)cc1 | -21% | u | -9% | -2% | i | 0%[9.24 µM]
COc1ccc(-c2c3c(=O)n(C)c(=O)n(C)c3c3n2-c2ccccc2NC3c2ccccc2OC)cc1 (stereo not given) | -7% | x | u | -21% | i | x
COc1cc2c(c(OC)c1OC)-c1ccc(O)c(=O)cc1C(NC(C)=O)CC2 (stereo not given) | -2% | 0.041µM* | u | 0% | u | 0.0052µM*
CNC(=O)O/N=C/C(C)(C)S(C)=O (stereo not given) | -5% | x | -3% | x | x | x
